Laboratory results taken from the supplement of paper PMC8728848.
Shown is part of a subset that was picked to be rich in the strongest signals.

What was measured:
Assay in all cases: glycan array binding signal (z-score within array); higher = stronger binding
Settings in all cases: glycan notation: IUPAC condensed, linker removed
[1] = molecular target: Fuc(a1-2)Gal(b1-3)GalNAc(b1-4)[Neu5Ac(a2-3)]Gal(b1-4)Glc
In short: (§1)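 Negative Z-scores can be read as non-binding. The Z-score is calculated within each array and then averaged across arrays of one protein sequence at different concentrations or buffers and across linkers. Arrays, 3228 in all, were curated from the Consortium for Functional Glycomics database and kept only where the protein sequence was available.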

[2] = molecular target: Fuc(a1-2)Gal(b1-3)GlcNAc6S
In short: as §1

[3] = molecular target: Fuc(a1-2)Gal(b1-3)[Fuc(a1-4)]GlcNAc(b1-3)[Fuc(a1-3)[Gal(b1-4)]GlcNAc(b1-6)]Gal(b1-4)Glc
In short: as §1

Fuc(a1-2)Gal(b1-4)Glc6S = molecular target: Fuc(a1-2)Gal(b1-4)Glc6S
In short: as §1

Fuc(a1-2)Gal(b1-4)GlcNAc = molecular target: Fuc(a1-2)Gal(b1-4)GlcNAc
In short: as §1

[4] = molecular target: Fuc(a1-2)Gal(b1-4)GlcNAc(b1-2)Man(a1-3)[Fuc(a1-2)Gal(b1-4)GlcNAc(b1-2)Man(a1-6)]Man(b1-4)GlcNAc(b1-4)[Fuc(a1-6)]GlcNAc
In short: as §1

[5] = molecular target: Fuc(a1-2)Gal(b1-4)GlcNAc(b1-3)Gal(b1-4)GlcNAc
In short: as §1

[6] = molecular target: Fuc(a1-2)Gal(b1-4)[Fuc(a1-3)]GlcNAc(b1-3)GalNAc
In short: as §1

[7] = molecular target: Fuc(a1-2)[Gal(a1-3)]Gal(b1-4)[Fuc(a1-3)]Glc
In short: as §1

[8] = molecular target: Fuc(a1-2)[GalNAc(a1-3)]Gal(b1-4)Glc
In short: as §1

[9] = molecular target: Fuc(a1-2)[GalNAc(a1-3)]Gal(b1-4)GlcNAc(b1-2)Man(a1-3)[Fuc(a1-2)[GalNAc(a1-3)]Gal(b1-4)GlcNAc(b1-2)Man(a1-6)]Man(b1-4)GlcNAc(b1-4)[Fuc(a1-6)]GlcNAc
In short: as §1

[10] = molecular target: Fuc(a1-2)[GalNAc(a1-3)]Gal(b1-4)GlcNAc(b1-6)GalNAc
In short: as §1

[11] = molecular target: Fuc(a1-2)[GalNAc(a1-3)]Gal(b1-4)[Fuc(a1-3)]GlcNAc
In short: as §1

[12] = molecular target: Fuc(a1-2)[GalNAc(a1-3)]Gal(b1-4)[Fuc(a1-3)]GlcNAc(b1-3)GalNAc
In short: as §1

[13] = molecular target: Fuc(a1-3)[Gal(b1-4)]GlcNAc(b1-2)Man(a1-3)[Fuc(a1-3)[Gal(b1-4)]GlcNAc(b1-2)Man(a1-6)]Man(b1-4)GlcNAc(b1-4)[Fuc(a1-6)]GlcNAc
In short: as §1

[14] = molecular target: Fuc(a1-3)[Gal(b1-4)]GlcNAc(b1-3)Gal(b1-4)[Fuc(a1-3)]GlcNAc(b1-3)Gal(b1-4)[Fuc(a1-3)]GlcNAc
In short: as §1

[15] = molecular target: Fuc(a1-3)[Gal(b1-4)]GlcNAc6S
In short: as §1

[16] = molecular target: Gal(a1-3)Gal(b1-4)[Fuc(a1-3)]GlcNAc(b1-2)Man(a1-3)[Gal(a1-3)Gal(b1-4)[Fuc(a1-3)]GlcNAc(b1-2)Man(a1-6)]Man(b1-4)GlcNAc(b1-4)GlcNAc
In short: as §1

[17] = molecular target: Gal(a1-4)Gal(b1-4)GlcNAc(b1-2)Man(a1-3)[Gal(a1-4)Gal(b1-4)GlcNAc(b1-2)Man(a1-6)]Man(b1-4)GlcNAc(b1-4)GlcNAc
In short: as §1

[18] = molecular target: Gal(b1-3)GlcNAc(b1-2)[Gal(b1-3)GlcNAc(b1-6)]Man(a1-6)[Gal(b1-3)GlcNAc(b1-2)Man(a1-3)]Man(b1-4)GlcNAc(b1-4)GlcNAc
In short: as §1

[19] = molecular target: Gal(b1-3)GlcNAc(b1-3)Gal(b1-4)[Fuc(a1-3)]GlcNAc
In short: as §1

[20] = molecular target: Gal(b1-3)GlcNAc(b1-6)Gal(b1-4)GlcNAc
In short: as §1

[21] = molecular target: Gal(b1-4)GlcNAc(b1-2)Man(a1-3)[Gal(b1-4)GlcNAc(b1-2)Man(a1-6)][GlcNAc(b1-4)]Man(b1-4)GlcNAc(b1-4)[Fuc(a1-6)]GlcNAc
In short: as §1

[22] = molecular target: Gal(b1-4)GlcNAc(b1-3)Gal(b1-4)GlcNAc(b1-2)[Gal(b1-4)GlcNAc(b1-3)Gal(b1-4)GlcNAc(b1-6)]Man(a1-6)[Gal(b1-4)GlcNAc(b1-3)Gal(b1-4)GlcNAc(b1-2)Man(a1-3)]Man(b1-4)GlcNAc(b1-4)GlcNAc
In short: as §1

[23] = molecular target: Gal(b1-4)GlcNAc(b1-3)Gal(b1-4)GlcNAc(b1-3)Gal(b1-4)GlcNAc(b1-2)Man(a1-3)[Gal(b1-4)GlcNAc(b1-3)Gal(b1-4)GlcNAc(b1-3)Gal(b1-4)GlcNAc(b1-2)Man(a1-6)]Man(b1-4)GlcNAc(b1-4)GlcNAc
In short: as §1

[24] = molecular target: Gal(b1-4)GlcNAc(b1-3)Gal(b1-4)GlcNAc(b1-3)Gal(b1-4)GlcNAc(b1-3)Gal(b1-4)GlcNAc(b1-2)Man(a1-3)[Gal(b1-4)GlcNAc(b1-3)Gal(b1-4)GlcNAc(b1-3)Gal(b1-4)GlcNAc(b1-3)Gal(b1-4)GlcNAc(b1-2)Man(a1-6)]Man(b1-4)GlcNAc(b1-4)[Fuc(a1-6)]GlcNAc
In short: as §1

[25] = molecular target: Gal(b1-4)GlcNAc(b1-3)Gal(b1-4)GlcNAc(b1-3)Gal(b1-4)GlcNAc(b1-3)Gal(b1-4)GlcNAc(b1-2)[Gal(b1-4)GlcNAc(b1-3)Gal(b1-4)GlcNAc(b1-3)Gal(b1-4)GlcNAc(b1-3)Gal(b1-4)GlcNAc(b1-6)]Man(a1-6)[Gal(b1-4)GlcNAc(b1-3)Gal(b1-4)GlcNAc(b1-3)Gal(b1-4)GlcNAc(b1-3)Gal(b1-4)GlcNAc(b1-2)Man(a1-3)]Man(b1-4)GlcNAc(b1-4)[Fuc(a1-6)]GlcNAc
In short: as §1

[26] = molecular target: Gal(b1-4)GlcNAc(b1-3)Gal(b1-4)GlcNAc(b1-3)Gal(b1-4)GlcNAc(b1-3)Gal(b1-4)GlcNAc(b1-3)Gal(b1-4)GlcNAc(b1-2)Man(a1-3)[Gal(b1-4)GlcNAc(b1-3)Gal(b1-4)GlcNAc(b1-3)Gal(b1-4)GlcNAc(b1-3)Gal(b1-4)GlcNAc(b1-3)Gal(b1-4)GlcNAc(b1-2)Man(a1-6)]Man(b1-4)GlcNAc(b1-4)GlcNAc
In short: as §1

[27] = molecular target: Gal(b1-4)GlcNAc(b1-3)Gal(b1-4)GlcNAc(b1-3)Gal(b1-4)GlcNAc(b1-3)Gal(b1-4)GlcNAc(b1-3)Gal(b1-4)GlcNAc(b1-2)Man(a1-3)[Gal(b1-4)GlcNAc(b1-3)Gal(b1-4)GlcNAc(b1-3)Gal(b1-4)GlcNAc(b1-3)Gal(b1-4)GlcNAc(b1-3)Gal(b1-4)GlcNAc(b1-2)Man(a1-6)]Man(b1-4)GlcNAc(b1-4)[Fuc(a1-6)]GlcNAc
In short: as §1

Gal6S(b1-3)GlcNAc6S = molecular target: Gal6S(b1-3)GlcNAc6S
In short: as §1

B1: GS7807H-bfa-490-18-490 (Bacteroides fragilis) (protein)
chain: GNLEEMNIDPDNATQTHPKLLLTQICMNAFKRGTDGMYATKKVIQADGESADQYYKWTRGSFGYYDNLRNVQKMGEEAERVNAPVYTALTKFFRAYYFYELTLRFGDIPYSQALKGEKEEIYTPEYDAQEDVFAGILQELREADEILANDASVIDGDIIYNGNSTQWRKLINSFRLKVLMTLSNHTTVGNINIASEFKNIATNSPLMNSLADNGQLVYLDQQGNRYPQFNAQWSGYYMDDTFIQRMRERRDPRLFIFSAQTNKGKTEGKPIDDFSSYEGGDPAAPYSDAIIKVSEGTISPINDRFRTDPIVEPTMLMGYAELQQILAEAVVRGWISGNAQTYYEKGIRASFSFYETHAKDYAGYLNENAVAQYLKEPLVDFTQASGTEEQIERIIMQKYLVTFYQGNWDSFYEQLRTGYPDFRRPAGTEIPKRWMYPQGEYDNNGTNVETAITRQFGAGNDKINQATWWQKKS
With B1 as the binder, how does the “glycan array binding signal (z-score)” value [1] read?
The value was -0.424.

What about the “glycan array binding signal (z-score)” value [2] of the same binder?
The value was 0.079.

What about the “glycan array binding signal (z-score)” value [3] of the same binder?
Its value is -0.223.

And the “glycan array binding signal (z-score)” value (Fuc(a1-2)Gal(b1-4)Glc6S)?
The value was -0.448.

What about the “glycan array binding signal (z-score)” value (Fuc(a1-2)Gal(b1-4)GlcNAc) of the same binder?
Its value is -0.024.

What about the “glycan array binding signal (z-score)” value [4] of the same binder?
Its value is 2.33.

And the “glycan array binding signal (z-score)” value [5]?
The value was -0.786.

And the “glycan array binding signal (z-score)” value [6]?
Its value is 0.672.

What about the “glycan array binding signal (z-score)” value [7] of the same binder?
The value was -0.426.

What about the “glycan array binding signal (z-score)” value [8] of the same binder?
Its value is -0.704.

What about the “glycan array binding signal (z-score)” value [9] of the same binder?
The value was 0.217.

What about the “glycan array binding signal (z-score)” value [10] of the same binder?
The value was -0.479.

And the “glycan array binding signal (z-score)” value [11]?
The value was 0.449.

What about the “glycan array binding signal (z-score)” value [12] of the same binder?
Its value is 0.984.

And the “glycan array binding signal (z-score)” value [13]?
Its value is 1.38.

And the “glycan array binding signal (z-score)” value [14]?
Its value is 0.166.

What about the “glycan array binding signal (z-score)” value [15] of the same binder?
The value was -0.707.

What about the “glycan array binding signal (z-score)” value [16] of the same binder?
Its value is 1.36.

What about the “glycan array binding signal (z-score)” value [17] of the same binder?
Its value is 6.27.

And the “glycan array binding signal (z-score)” value [18]?
The value was 2.29.

What about the “glycan array binding signal (z-score)” value [19] of the same binder?
The value was 0.374.

What about the “glycan array binding signal (z-score)” value [20] of the same binder?
The value was 9.32.

And the “glycan array binding signal (z-score)” value [21]?
Its value is -0.8.

What about the “glycan array binding signal (z-score)” value [22] of the same binder?
Its value is 11.2.

And the “glycan array binding signal (z-score)” value [23]?
The value was 2.19.

And the “glycan array binding signal (z-score)” value [24]?
The value was 2.51.

What about the “glycan array binding signal (z-score)” value [25] of the same binder?
The value was 2.08.

What about the “glycan array binding signal (z-score)” value [26] of the same binder?
The value was 1.71.

What about the “glycan array binding signal (z-score)” value [27] of the same binder?
The value was 2.17.

And the “glycan array binding signal (z-score)” value (Gal6S(b1-3)GlcNAc6S)?
Its value is 1.52.
